About 140 (0.3%) of roughly 47,000 compounds were called active. Cut-off read from the data, not from the text of the source: active = inhibition above about 30%; inactive = the rest. The sample as a whole holds a higher share of actives than the screen did.
Biological target: Ubiquitin carboxyl-terminal hydrolase 7 (Homo sapiens) (UniProt Q93009)
Assay: blocks human USP7 ubiquitin-rhodamine cleavage (AID 1645854)
Conditions: purified USP7, Ub-rhodamine cleavage fluorescence; at 20 µM; active compounds read high

Chain of Ubiquitin carboxyl-terminal hydrolase 7 (Homo sapiens) (Q93009 whole entry, looked up): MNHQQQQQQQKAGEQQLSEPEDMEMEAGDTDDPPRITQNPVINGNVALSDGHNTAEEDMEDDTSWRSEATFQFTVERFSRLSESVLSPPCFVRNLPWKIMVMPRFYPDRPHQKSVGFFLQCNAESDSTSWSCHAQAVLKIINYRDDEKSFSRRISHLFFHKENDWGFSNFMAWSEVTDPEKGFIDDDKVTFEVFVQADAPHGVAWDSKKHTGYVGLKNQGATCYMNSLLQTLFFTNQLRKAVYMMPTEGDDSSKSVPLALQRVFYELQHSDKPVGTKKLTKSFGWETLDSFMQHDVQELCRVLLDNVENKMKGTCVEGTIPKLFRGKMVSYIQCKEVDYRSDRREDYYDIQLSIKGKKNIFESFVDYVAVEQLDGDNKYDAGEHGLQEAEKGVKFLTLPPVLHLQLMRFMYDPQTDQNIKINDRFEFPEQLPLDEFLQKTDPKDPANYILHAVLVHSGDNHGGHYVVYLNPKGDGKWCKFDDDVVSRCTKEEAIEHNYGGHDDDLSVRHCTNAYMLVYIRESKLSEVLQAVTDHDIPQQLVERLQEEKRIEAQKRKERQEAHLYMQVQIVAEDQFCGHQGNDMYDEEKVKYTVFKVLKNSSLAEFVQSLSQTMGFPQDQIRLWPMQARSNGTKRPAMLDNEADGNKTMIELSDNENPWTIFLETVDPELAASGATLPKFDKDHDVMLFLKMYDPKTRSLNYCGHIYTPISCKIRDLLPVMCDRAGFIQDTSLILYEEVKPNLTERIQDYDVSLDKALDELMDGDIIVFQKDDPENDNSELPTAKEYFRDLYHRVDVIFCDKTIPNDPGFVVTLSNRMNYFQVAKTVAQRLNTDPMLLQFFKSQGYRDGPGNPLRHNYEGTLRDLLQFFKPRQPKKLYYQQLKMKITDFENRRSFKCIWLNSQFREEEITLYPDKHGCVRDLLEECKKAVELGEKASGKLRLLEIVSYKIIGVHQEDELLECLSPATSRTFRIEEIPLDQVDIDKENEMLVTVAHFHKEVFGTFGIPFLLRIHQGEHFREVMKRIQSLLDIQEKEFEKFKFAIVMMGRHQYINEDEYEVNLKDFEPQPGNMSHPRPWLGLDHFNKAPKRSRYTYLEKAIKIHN

Row | Compound | inhibition
1 | CSc1ncnc2c1sc1nc(-c3ccccc3)c3c(c12)CC(C)(C)OC3 | 4.67% (inactive)
2 | Cc1nn(C)c(Cl)c1C1CCCN1C(=O)c1ccc(C)n(C)c1=O (centres undefined) | 2.77% (inactive)
3 | COC(=O)c1ccccc1NC(=O)c1nc(-c2ccccc2)oc1C | -0.0638% (inactive)
4 | Cc1c(S(=O)(=O)N2CCCC2)cc(C(=O)Nc2ccccc2F)n1C | 1.4% (inactive)
5 | CCc1ccc(C(=O)COc2ncnc3scc(-c4ccccc4)c23)cc1 | 4.6% (inactive)
6 | Cc1cnn(CC(=O)N2CCCCCC2c2ccncc2)c1 (centres undefined) | -1.92% (inactive)
7 | COc1c2c(cc3c1C(c1nnnn1-c1ccc(C)cc1C)N(C)CC3)OCO2 (centres undefined) | 10.7% (inactive)
8 | Cc1nc2nc(NCc3ccccc3)[nH]n2c(=O)c1CCC(=O)N1CCCCC1C (centres undefined) | 2.27% (inactive)
9 | Cc1ccccc1NC(=O)N1CCC(CC(=O)N2CCCCC2)CC1 | 5.39% (inactive)
10 | O=S(=O)(c1cc(-c2noc(C3CC3)n2)cs1)N1CCc2ccccc21 | 7.51% (inactive)
11 | COc1ccc(-c2nonc2NC(=O)Cc2ccccc2)cc1OC | -0.82% (inactive)
12 | Cc1nc(C2CCCN2C(=O)c2cccc3ncccc23)ncc1C(=O)N1CCOCC1 (centres undefined) | 1.41% (inactive)
13 | CN1C(=O)C2CCCCN2c2ccc(C(=O)NC3CCCC3)cc21 (centres undefined) | -1.37% (inactive)
14 | O=C(Nc1nc2ccc(S(=O)(=O)N3CCOCC3)cc2s1)c1cc2ccccc2oc1=O | 0.00877% (inactive)
15 | COc1ccccc1CNC(=O)c1nc(N2CCSCC2)c2cn(C)nc2n1 | -2.16% (inactive)
16 | O=C(CCc1ccccc1)N1C[C@@H]2OCC(=O)N(C3CCOCC3)[C@H]2C1 | 10.2% (inactive)
17 | Cc1cccc(NC(=O)Cc2nc(C)c(C(=O)NC3CC3)s2)c1C | -0.0337% (inactive)
18 | CC(C)Cc1cc(-c2nn3c(-c4ccccc4Cl)nnc3s2)n[nH]1 | 7.86% (inactive)
19 | Cc1ccc(C(=O)N2CC(=O)N(Cc3ccc(Cl)cc3)CC(O)C2)cc1 (centres undefined) | -42.1% (inactive)
20 | CCS(=O)(=O)c1cccc(C(=O)Nc2c(C(N)=O)oc3ccccc23)c1 | 1.8% (inactive)
21 | Cc1cccc(CNC(=O)c2ccc3c(c2)NC(=O)C2CCC(=O)N32)c1 (centres undefined) | 1.1% (inactive)
22 | CC(=O)N1CCCn2c(nc(CNC(=O)c3cnn(C)c3)cc2=O)C1 | 6.8% (inactive)
23 | CCCn1nccc1C(=O)NC[C@H]1C[C@@]2(C)[C@@H](O)CCCC[C@H]2N1C(C)=O | 4.78% (inactive)
24 | Cc1cc(CN2CCN(S(C)(=O)=O)CC(C(=O)N(C)C)C2)no1 (centres undefined) | 0.0126% (inactive)

Reference: PubChem BioAssay AID1645854 (Buhrlage Lab, Dana-Farber Cancer Institute and Novartis …, 2021)
